{"source": "PubChem BioAssay AID624202", "about": "(National Center for Advancing Translational Sciences (NCATS), 2012)", "note": "The whole screen tested about 380,000 compounds, of which about 4,000 (1.1%) were called active. Roughly 3% stayed inconclusive and do not appear here. The sample holds actives, similar compounds and a random draw of the others, so the mix is not that of the screen. Calls come from the whole dose curve; as a rule, active = well fitted activation curve with a large enough effect; inconclusive = small, poorly fitted or top-dose-only effect; inactive = no such curve, though single readings can be large or run the other way. Potency is the fitted concentration of half-maximal effect.", "data": [{"assay": "qHTS Assay to Identify Small Molecule Activators of BRCA1 Expression; note: nearly all actives have a fitted effect of over 80% in size", "conditions": "MCF7-BRCA1-FFLuc reporter, luminescence, 48 h; series mostly up to 46.1 µM; activation: at the top concentration", "excerpt": "Functionally, BRCA1 has been implicated in a wide array of cellular activities, including DNA damage repair, cell-cycle checkpoint control, growth inhibition, apoptosis, transcriptional regulation, chromatin remodeling, protein ubiquitylation, and mammary stem cell self-renewal and differentiation. Reduction in BRCA1 levels is associated with an increase in tumor growth and resistance to anti-estrogenic agents, such as tamoxifen, while an increase in BRCA1 expression leads to cell growth arrest and apoptosis. […] The frequent loss of BRCA1 expression in invasive breast cancers in the absence of somatic mutation has been attributed to numerous mechanisms, including hypermethylation of the BRCA1 promoter, exaggerated ubiquitylation of BRCA1 protein, and improper intracellular localization. […] Basal-like breast cancers (BLBCs) are associated with an aggressive clinical course, resistance to chemotherapy, and typically lack expression of estrogen receptor (ER), progesterone receptor (PR), and epidermal growth factor receptor 2 (HER2). BLBCs account for 10-17% of all breast cancers, have few therapeutic options, and are considered the biggest unmet need in the treatment of breast cancer. Conversely, tumors which maintain expression of functional BRCA1 are almost uniformly luminal type cancers, and are accordingly associated with more indolent clinical courses, responsiveness to endocrine therapies, and improved survival.\nAs such, it is possible that an increase in BRCA1 expression would enable cellular differentiation and restore tumor suppressor function, resulting in delayed tumor growth and less aggressive, more treatable breast cancers. The long term goal of this proposal is to develop a novel prevention or therapeutic agent for breast cancer patients. To accomplish this goal, the overall objective of this proposal is to access the resources provided by the NIH Molecular Libraries Roadmap Initiative and the Molecular Libraries Probe Production Centers Network (MLPCN) to discover and develop new chemical activator probes that will increase BRCA1 expression and function.\nNIH Molecular Libraries Probe Production Network [MLPCN]\nNIH Chemical Genomics Center [NCGC]\nPI Name: Lisa Harlan-Williams, University of Kansas Medical Center\n5microl of MCF7-BRCA1-FFLuc cell suspension (400 cells/microl in phenol-red free MEM) are dispensed into Greiner white solid bottom 1536-well assay plates, yielding a final well density of 2000 cells/well. Plates are incubated for 2 hours at 37 degrees C in 5% humidified CO2 to allow cell attachment. Compounds are then transferred via Kalypsys pin tool equipped with 1536-pin array (10nl slotted pins, V&P Scientific, San Diego, CA). The plates are then incubated at 37 degrees C in 5% humidified CO2 for 48 hours. The NCGC in-house luciferase substrate reagent, Buglite, is then added (2.5microl) and plates incubated for 15 minutes, before being transferred to a ViewLux high-throughput CCD imager (PerkinElmer) wherein single end-point measurements of luminescence are acquired using a clear filter. The positive control compound, genistein, will be pinned into dedicated control columns on each plate, including a 16-point 1:3 titration in duplicate, as well as a 10microM maximum activation control, allowing for the normalization of screening activity. DMSO will be pinned into a separate column as a negative control.\nAll screening operations will be performed on a fully integrated robotic system (Kalypsys, San Diego, CA) containing one RX-130 and two RX-90 anthropomorphic robotic arms (Staubli, Duncan, SC). Library plates will be screened starting from the lowest and proceeding to the highest concentration. Vehicle-only plates, with DMSO being pin-transferred to columns 5-48, will be inserted uniformly at the beginning and the end of each library in order to monitor and record any shifts in the background, which can be affected by reagent dispensers or loss in enzyme activity over time. […]", "values": [{"smiles": "CC(Oc1ccc(Cl)cc1)C(=O)OCC(=O)Nc1ncc(Cl)cc1Cl", "note": "(centres undefined)", "activation": "33.4% (inactive)"}, {"smiles": "Cc1c(CCO)sc[n+]1CC(=O)c1ccc2ccccc2c1", "activation": "16.3% (inactive)"}, {"smiles": "COc1ccc2[nH]c3c(c2c1)CCN(C(=O)CCC1CCCC1)C3c1ccc(F)cc1", "note": "(centres undefined)", "activation": "-14.9% (inactive)"}, {"smiles": "COc1ccc(/C=C/C(=O)Nc2ccc(C34CC5CC(CC(O)(C5)C3)C4)cc2)cc1OC", "activation": "-26.3% (inactive)"}, {"smiles": "CC(C)CNC(=S)NNC(=O)c1nn(C)cc1Cl", "activation": "7.17% (inactive)"}, {"smiles": "Cc1scc(C(=O)NNC(=S)NCC(C)C)c1C", "activation": "2.45% (inactive)"}, {"smiles": "CCOc1ccc(OCC)c(NC(=O)CN(c2ccc(C)cc2)S(=O)(=O)c2c(C)n[nH]c2C)c1", "activation": "-79.3% (inactive)"}, {"smiles": "COc1ccc(C(=O)CSc2nnnn2C)c(OC)c1", "activation": "-6.19% (inactive)"}, {"smiles": "O=C(Cc1cccc2ccccc12)Nc1ccc2oc(-c3ccccc3)nc2c1", "Potency": "11.2 µM (active)"}, {"smiles": "O=C(NCc1csc(-c2cccs2)n1)C1CC1", "Potency": "11.2 µM (active)"}, {"smiles": "COc1ccc(CCNC(=O)C(=O)Nc2ccc3nc4n(c(=O)c3c2)CCCCC4)cc1OC", "activation": "42.2% (inactive)"}, {"smiles": "O=C(c1ccco1)N(Cc1cccs1)c1ccc(O)cc1", "activation": "0% (inactive)"}, {"smiles": "CC1(C)CCc2cc(S(=O)(=O)N3CCN(c4nc(-c5cccs5)nc5ccccc45)CC3)ccc2O1", "activation": "13.7% (inactive)"}, {"smiles": "CC1CCN(C2=NC(=O)/C(=C/c3cn[nH]c3-c3ccccc3)S2)CC1", "activation": "15.9% (inactive)"}, {"smiles": "CN(Cc1ccccc1)c1ncnc2onc(-c3ccc(F)cc3)c12", "activation": "-18.2% (inactive)"}, {"smiles": "N#Cc1ccc(C2N=C(c3ccccc3)NO2)cc1", "note": "(centres undefined)", "Potency": "2.51 µM (active)"}, {"smiles": "COc1ccc(CN2C(=O)C(C)S/C2=N/N=C/c2ccco2)cc1", "note": "(centres undefined)", "Potency": "11.2 µM (active)"}, {"smiles": "COc1ccc(Cl)cc1NC(=O)CSc1nc(-c2cccs2)cc(C(F)(F)F)n1", "activation": "-14.4% (inactive)"}, {"smiles": "O=C(NCc1ccco1)c1sc2cccc(F)c2c1Cl", "activation": "60.2% (inactive)"}, {"smiles": "O=c1cc(COc2cccc(C(F)(F)F)c2)nc2sc3c(n12)CCCC3", "activation": "22.3% (inactive)"}, {"smiles": "CCCNC(=O)C1CC(=O)N(c2ccc(OCc3ccccc3)cc2)C1", "note": "(centres undefined)", "Potency": "3.16 µM (active)"}, {"smiles": "COc1ccc(-c2[nH]c3c(c2-c2c(-n4cccc4)n(C)c(=O)n(C)c2=O)c(=O)n(C)c(=O)n3C)cc1", "activation": "-3.01% (inactive)"}, {"smiles": "Cc1nn(C(=O)c2c(F)cccc2F)c(C)c1S(=O)(=O)N1CCOCC1", "activation": "3.27% (inactive)"}, {"smiles": "Cc1ccc(-c2noc(-c3ccccc3C(=O)NCC3CCCO3)n2)cc1", "note": "(centres undefined)", "activation": "10.2% (inactive)"}, {"smiles": "C/C(Cc1ccccc1)=N\\NC(=O)CNC(=O)c1ccc2c(c1)OCCO2", "activation": "21.3% (inactive)"}, {"smiles": "COc1ccc(C2Nc3ccc(NC(=O)COC(C)=O)cc3C(=O)N2Cc2ccccc2)cc1COc1ccc(NC(C)=O)cc1", "note": "(centres undefined)", "activation": "0% (inactive)"}, {"smiles": "O=C(CC(c1ccccc1)c1ccccc1)NCC(O)c1ccc([N+](=O)[O-])cc1", "note": "(centres undefined)", "activation": "-36.3% (inactive)"}, {"smiles": "NC1=NC(c2cc(F)cc(F)c2)n2c(nc3ccccc32)N1", "note": "(centres undefined)", "activation": "12.8% (inactive)"}, {"smiles": "Cn1c(SCC(=O)N2CCCC2)nnc1-c1cccs1", "activation": "12.3% (inactive)"}, {"smiles": "CC(=O)NN=C(C)c1ccc(NC(=O)C2CC2)cc1", "activation": "13.3% (inactive)"}, {"smiles": "Cc1ccc(S(=O)(=O)NCC(=O)Nc2ccc3c(c2)OCCO3)cc1", "activation": "0% (inactive)"}, {"smiles": "COc1cccc(CNC(=O)c2cc(=O)[nH]c3ccc(S(=O)(=O)N4CCCCC4)cc23)c1", "activation": "3.87% (inactive)"}, {"smiles": "CC1CC(C)CN(c2oc(-c3ccc(OCc4ccc(Cl)cc4)cc3)nc2C#N)C1", "note": "(centres undefined)", "activation": "7.19% (inactive)"}, {"smiles": "COCCN(C(=O)c1ccco1)c1nnc(-c2ccc(OC)cc2)s1", "Potency": "7.08 µM (active)"}, {"smiles": "N#Cc1ccc[n+](CC(=O)c2ccc(O)c(O)c2)c1", "activation": "16.7% (inactive)"}, {"smiles": "COc1cccc(NC(=O)N(Cc2cn(C)c3ccccc23)C2CCCCCC2)c1", "activation": "-54.9% (inactive)"}, {"smiles": "COc1ccccc1-c1cc2nc(C)c(CCC(=O)NC3CCCCC3)c(C)n2n1", "activation": "-4.32% (inactive)"}, {"smiles": "CCOC(=O)CSc1nnc(CNC(=O)c2cccs2)n1-c1ccccc1", "activation": "-17.3% (inactive)"}, {"smiles": "Cc1ccccc1Nc1nn2c(=O)c3ccc(C(=O)NCCc4ccc(Cl)cc4)cc3nc2s1", "activation": "1.1% (inactive)"}, {"smiles": "O=C(Nc1c(-c2ccc(F)cc2)nc2ccccn12)c1cccc(F)c1", "activation": "-21.3% (inactive)"}, {"smiles": "CN(C(=O)C1CCOC1)c1nnc(-c2cccnc2)s1", "note": "(centres undefined)", "activation": "-2.74% (inactive)"}, {"smiles": "COc1ccc2c(c1)CCc1c(C(=O)N3CCc4ccccc4C3)noc1-2", "activation": "28.8% (inactive)"}, {"smiles": "COc1ccc(COCC(O)CN2CCC(C(N)=O)CC2)cc1", "note": "(centres undefined)", "activation": "-22.9% (inactive)"}, {"smiles": "O=C(CSc1nc2ccccc2c(=O)n1-c1ccccc1F)N1CCOCC1", "activation": "-6.09% (inactive)"}, {"smiles": "CCN(CC)c1ccc(/C=C/c2c(C)cnc3ccc(C)cc23)cc1", "activation": "-54.5% (inactive)"}, {"smiles": "C/C(=N\\NC(=O)c1cccc([N+](=O)[O-])c1)c1cccnc1", "activation": "-22.5% (inactive)"}, {"smiles": "CCC(CC)NC(=O)CSc1nnc(-c2c[nH]c3ccccc23)o1", "activation": "0% (inactive)"}, {"smiles": "Cc1c(C)c(C)c(S(=O)(=O)NCCc2ccccn2)c(C)c1C", "activation": "-0.0453% (inactive)"}, {"smiles": "COc1cc(SC)ccc1C(=O)NCCOc1ccccc1Cl", "Potency": "7.94 µM (active)"}, {"smiles": "COc1ccccc1CCNC(=O)c1cccn1-c1nnc(N2CCCCC2)s1", "activation": "-17% (inactive)"}, {"smiles": "CCN(C(=O)Cn1cnc2sc(C)c(S(=O)(=O)N3CCN(c4ncccn4)CC3)c2c1=O)c1ccccc1F", "activation": "6.29% (inactive)"}, {"smiles": "Cc1ccc(C(=O)NNC2=Nc3cc([N+](=O)[O-])ccc3OC2)cc1", "activation": "-41.7% (inactive)"}, {"smiles": "Nc1cc(N)nc(SCc2cccc(F)c2)n1", "Potency": "12.6 µM (active)"}, {"smiles": "COc1cc2[nH]c(O)c(C=O)c2cc1OC", "activation": "1.23% (inactive)"}, {"smiles": "Cc1ccc(C)c(CN2C(=O)c3ccccc3S(=O)c3ccc(C(=O)N4CCOCC4)cc32)c1", "note": "(centres undefined)", "activation": "-8.36% (inactive)"}, {"smiles": "CN(C)c1ccc(/C=N\\Nc2ccc([N+](=O)[O-])cc2[N+](=O)[O-])cc1Cl", "activation": "4.33% (inactive)"}, {"smiles": "CCc1ccc(CNC(=O)c2cc3cc4ccc(OC)cc4nc3o2)cc1", "activation": "-7.1% (inactive)"}, {"smiles": "CCc1ccccc1NC(=O)Cc1ccc(NC(=O)N2CCCCc3ccccc32)cc1", "activation": "0% (inactive)"}, {"smiles": "CCOC(=O)CNc1nc(Cl)nc(Nc2ccccc2)n1", "Potency": "15.8 µM (active)"}, {"smiles": "CN(C(=O)c1ccccn1)c1nnc(-c2ccccn2)s1", "Potency": "11.2 µM (active)"}, {"smiles": "COC(=O)c1ccc(/C=C/c2c(-c3ccc(OC)cc3)sc3ccccc23)cc1", "activation": "-41.1% (inactive)"}, {"smiles": "Cc1ccc(NC(=O)c2csc3c2CCCC3)cc1", "Potency": "12.6 µM (active)"}, {"smiles": "N#Cc1nc(/C=C/c2ccc(F)cc2)oc1NCc1ccc(F)cc1", "activation": "4.74% (inactive)"}, {"smiles": "CSc1nc2ccc(NC(=O)c3c(F)cccc3F)cc2s1", "Potency": "5.62 µM (active)"}, {"smiles": "COc1ccc(/C=C/c2ccccn2)cc1OC", "activation": "2.23% (inactive)"}, {"smiles": "COc1ccc2c(c1OC)C(=O)N(c1ncn[nH]1)C2", "activation": "3.12% (inactive)"}, {"smiles": "CCC(=O)N1N=C(c2ccc(OC)cc2)CC1c1cn(-c2ccccc2)nc1-c1cccs1", "note": "(centres undefined)", "activation": "6.03% (inactive)"}, {"smiles": "Cn1ccc(NC(=O)Nc2ccc(Cl)cc2)n1", "Potency": "7.08 µM (active)"}, {"smiles": "CCC(CC)c1nnc(NC(=O)C2=COCCO2)s1", "Potency": "10 µM (active)"}]}]}
